The campaign covered roughly 340,000 compounds. About 260 (0.076%) were called active. The entries come from a sample that favours actives as a whole. A number with no mark means an inactive call.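 The calls were made as follows: active = highest replicate inhibition at or above 60% at 9 µM, even if other replicates fall short; inactive = all replicates below 60% inhibition.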
Test system: Kaposi's sarcoma herpesvirus LANA C-terminal domain (residues 932-1162) DNA binding
Assay: inhibitors of KSHV C-LANA binding to DNA, primary screen, biochemical, fluorescence polarization, FAM-LBS DNA, MBP-C-LANA, single point (AID 504423);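 also: 0% = neutral control wells and 100% = 4 µM acridine orange control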
Settings: at 9 µM, stronger effect = higher value

Q: With `COc1ccc(C2CC(=O)Oc3ccc(C(C)(C)C)cc32)cc1` (stereo unspecified) as the compound, how does the inhibition read?
A: -0.823%

Q: With `COC1=C/C(=C/c2c(N)n3nc(CC(=O)N4CCOCC4)sc3nc2=O)C=CC1=O` as the compound, how does the inhibition read?
A: 32.7%

Q: For `CCOc1ccc(NC(=O)c2cccc3c2C(=O)N(CC2CCCO2)C3)cc1` (stereo unspecified), which inhibition is on record?
A: -0.819%

Q: With `COc1ccc(/C(=N\O)c2nccc3cc(OC)c(OC)cc23)cc1OC` as the compound, how does the inhibition read?
A: 0.0523%

Q: For `CS(=O)(=O)N1CCC(C(=O)N2CCN(c3ccccc3)CC2)CC1`, which inhibition is on record?
A: -0.437%

Q: Which inhibition does the source give for `COc1cc(/C=C(\C#N)C(=O)Nc2ccc3ccccc3c2)c([N+](=O)[O-])cc1OC` here?
A: -1.48%

Q: Which inhibition does the source give for `CCOC(=O)C1CCN(C(=O)Cn2nc(C)c3c(C)n(-c4ccccc4)nc3c2=O)CC1` here?
A: -0.173%

Q: `O=C(CN1CCN(c2ncccn2)CC1)Nc1ccccc1C(F)(F)F` was tested. Which inhibition did it give?
A: -0.265%

Q: How did the inhibition turn out when `O=C(c1ccc(=O)oc1)N1CCC(C(O)(c2ccccc2)c2ccccc2)CC1` was run?
A: 1.16%

Q: `CC1(c2nnc(-c3ccncc3)o2)CC(c2cccnc2)=NO1` (stereo unspecified) was tested. Which inhibition did it give?
A: -1.07%

Q: For `CCCN(C(=O)COC(=O)CNS(=O)(=O)c1ccc(NC(C)=O)cc1)C1CCS(=O)(=O)C1` (stereo unspecified), which inhibition is on record?
A: -0.76%

Q: `COc1cc(/C=C/C(=O)O)cc(S(=O)(=O)Nc2ccccc2SC)c1OC` was tested. Which inhibition did it give?
A: 2.56%

Q: How did the inhibition turn out when `CCN(CC)CCCC(C)n1c2nc(=O)[nH]c(=O)c-2nc2cc(Cl)ccc21` (stereo unspecified) was run?
A: 167% (active)

Q: Which inhibition does the source give for `N=C1c2ccccc2-c2ccccc21` here?
A: 1.95%

Q: For `Cc1cc(C)nc(NNC2=CC(=O)CC(C)(C)C2)n1`, which inhibition is on record?
A: 2.32%

Q: Which inhibition does the source give for `CCN(CC)P(=O)(/C(Cl)=C\Nc1c(C)n(C)n(-c2ccccc2)c1=O)N(CC)CC` here?
A: -1.51%

Q: `CCCCNS(=O)(=O)c1ccc(S(=O)(=O)n2cnc3ccccc32)cc1` was tested. Which inhibition did it give?
A: 0.219%

Q: For `COC(=O)[C@@H](NC(=O)NCc1cccc(OC)c1)C(C)C`, which inhibition is on record?
A: 1.36%

Q: Which inhibition does the source give for `OCCC1CN(Cc2ccc3nsnc3c2)CCN1C1CCCC1` (stereo unspecified) here?
A: -1.26%

Q: For `CCCn1nc(C(=O)OCc2nc(N)nc(Nc3ccccc3C)n2)c2ccccc2c1=O`, which inhibition is on record?
A: -0.106%

Q: Which inhibition does the source give for `CSc1nc(-c2ccccc2)nc(C(Cl)Cl)n1` here?
A: 1.16%

Q: How did the inhibition turn out when `O=C(Nc1c(Br)cc2c(c1Br)Cc1ccccc1-2)C(F)(F)F` was run?
A: -0.671%

Q: Which inhibition does the source give for `Cc1ccc(NC(=O)Cn2cccc2C2=NC(c3ccccc3)CO2)c(C)c1` (stereo unspecified) here?
A: 0.882%

Q: For `Cc1cc(C)c(CN2CCN(C(=O)Cn3ccc(NC(=O)OCc4ccccc4)nc3=O)CC2)c(C)c1`, which inhibition is on record?
A: 1.66%

Q: `Cc1ccc(S(=O)(=O)n2oc(=O)c(C3CCCCC3)c2N)cc1` was tested. Which inhibition did it give?
A: -3.57%

Q: For `C=CCNc1nc(Nc2ccc(Cl)cc2)nc(OC)n1`, which inhibition is on record?
A: -0.456%

Q: `O=C(NCCCc1ccccc1)C(=O)c1c[nH]c2ccccc12` was tested. Which inhibition did it give?
A: 1.71%

Q: `CCOC(=O)CC(NC(=O)C1c2ccccc2Oc2ccccc21)c1ccc(C)cc1` (stereo unspecified) was tested. Which inhibition did it give?
A: 1.2%

Q: For `O=C(NC(=S)N1CCCCC1c1cccnc1)c1ccccc1` (stereo unspecified), which inhibition is on record?
A: 1.24%

Q: With `COc1ccc(CN2CCN(Cc3ccc(OC)c(OC)c3OC)CC2)cc1` as the compound, how does the inhibition read?
A: 79% (active)

Q: Which inhibition does the source give for `Cc1cc(C)c(S(=O)(=O)c2ccc(F)cc2C)c(=O)[nH]1` here?
A: -0.026%

Q: `Oc1c(Cl)cc(Cl)c(Cl)c1Cc1c(O)c(Cl)cc(Cl)c1Cl` was tested. Which inhibition did it give?
A: -0.191%

Q: For `CCOC(=O)C1=C(O)/C(=C/c2cc(C)n(-c3ccccc3)c2C)N=C1C`, which inhibition is on record?
A: 73.6% (active)

Q: Which inhibition does the source give for `COCCCN(C(=O)Cn1ncc2c(=O)oc3ccc(C)cc3c21)C(C)c1ccncc1` (stereo unspecified) here?
A: 1.23%

Q: How did the inhibition turn out when `O=C(CN(c1ccc2c(c1)OCCO2)S(=O)(=O)c1ccccc1)Nc1ccc2c(c1)OCO2` was run?
A: -0.247%

Q: For `COc1ccc(/C=N/NC(=O)Cn2cc(C(F)(F)F)ccc2=O)cc1`, which inhibition is on record?
A: 0.0809%

Q: With `O=C(CN1CCSCC1)N/N=C/c1ccc(F)cc1F` as the compound, how does the inhibition read?
A: -0.674%

Q: Which inhibition does the source give for `CCC(Sc1nncn1C)C(=O)Nc1nnc(-c2ccc(Cl)cc2)s1` (stereo unspecified) here?
A: -3.46%

Q: How did the inhibition turn out when `Cc1ccc(CNC(=O)C(=O)c2cn(CC(=O)N3CCCC3)c3ccccc23)cc1` was run?
A: 2.35%

Q: `COc1ccc(C2c3ccc(O)cc3Oc3ncn(CCCO)c(=N)c32)cc1OC` (stereo unspecified) was tested. Which inhibition did it give?
A: 90.6% (active)

Q: How did the inhibition turn out when `Cc1ccc2c(=O)oc(N(C)C)nc2c1` was run?
A: 0.463%

Q: How did the inhibition turn out when `CCC(Cc1ccccc1)NC(=O)C1CCCCC1` (stereo unspecified) was run?
A: 1.4%

Q: `Cc1c(N=Nc2ccc(N(C)C)cc2)c(=O)n(-c2ccccc2)n1C` was tested. Which inhibition did it give?
A: -5.21%

Q: For `CN1CCC2(CC1)NC(=O)NC2=O`, which inhibition is on record?
A: 0.656%

Q: With `Cc1cccn2c(CNCC(C)Oc3cccnc3)c(C(=O)N3CCOCC3)nc12` (stereo unspecified) as the compound, how does the inhibition read?
A: -1.19%

Q: `CCC(C)(C)NC(=O)C(c1ccccn1)N(C(=O)c1csnn1)c1ccccc1` (stereo unspecified) was tested. Which inhibition did it give?
A: -0.461%

Q: For `O=C(O)CCn1c(SCc2cc(=O)n3ccccc3n2)nc2ccsc2c1=O`, which inhibition is on record?
A: 0.383%

Q: `COc1cccc2c1C(=O)c1c(O)c3c(c(O)c1C2=O)CC(O)(C(C)=NNC(=O)c1ccc(Cl)c(Cl)c1)CC3OC1CC(N)C(O)C(C)O1` (stereo unspecified) was tested. Which inhibition did it give?
A: 102% (active)

Q: For `CCN(CC(=O)Nc1ccc(OC)cc1)C(=O)c1ccc(Cl)c(S(=O)(=O)N2CCCC2)c1`, which inhibition is on record?
A: 3.81%

Q: How did the inhibition turn out when `CC(C)(C)NC(=O)CN1CCC(NC(=O)C23CC4CC(CC(C4)C2)C3)CC1` was run?
A: 0.793%

Q: For `CCC(C)C1(C2CCCC2)NC(=O)NC1=O` (stereo unspecified), which inhibition is on record?
A: 3.17%

Q: Which inhibition does the source give for `Cc1ccccc1OCC(=O)NNC(=O)c1cc(S(=O)(=O)N(C)C)ccc1N1CCCC1` here?
A: -0.594%

Q: Which inhibition does the source give for `CC(C(=O)N(C)CC(=O)Nc1ccccc1C(F)(F)F)N1C(=O)c2ccccc2C1=O` (stereo unspecified) here?
A: 1.14%

Q: `O=c1[nH]nc(SCCS(=O)(=O)c2ccc(F)cc2)n1-c1ccccc1C(F)(F)F` was tested. Which inhibition did it give?
A: -0.936%

Q: With `CSc1ccc(S(=O)(=O)NCC(=O)OCC(=O)NC2(C#N)CCCCC2)cc1[N+](=O)[O-]` as the compound, how does the inhibition read?
A: -0.312%

Q: With `CCCN(CC(=O)Nc1ccccc1C)C(=O)c1ccc(OCC(=O)N2CCOCC2)c(OCC)c1` as the compound, how does the inhibition read?
A: 0.13%

Source: PubChem BioAssay AID504423 (Broad Institute, 2011)
